Here are results for 54 molecules from ChEMBL document CHEMBL4513216, “Probing the Open Global Health Chemical Diversity Library for Multistage-Active Starting Points for Next-Generation Antimalarials” (ACS Infect Dis, 2020).

In all, about 65,000 compounds went through this assay and about 2,100 (3.2%) showed an effect of 50% or more. The median lay at about -52%. The sample as a whole holds a higher share of strong results than the screen did.

The test concerns Plasmodium falciparum. Briefly: Screen against P. falciparum Asexual Blood Stage (ABS), at 5uM. It counts as functional, Dd2. Conditions: tested at 5 uM.
For the molecule `COc1ccc(CNCCC(=O)N2CCc3sccc3C2)cc1O`, the INHIBITION is 36.4%.

Consider `CCN1CCN(c2ccccc2NC(=O)N(C)C2CCSC2)CC1` (centres undefined), for which the INHIBITION is 37.6%. `CNC(=O)C1Cn2ccnc2C2(CCN(Cc3nccs3)CC2)O1` (centres undefined): the INHIBITION was -118%. Then `CO[C@@H]1c2ccccc2C2(CCN(C(=O)CNC(=O)C(C)C)CC2)[C@H]1O`, with -62.3%; and `CSc1ccc(CN2C[C@@H]3CC[C@@](O)(c4ccc(C)cn4)[C@@H]3C2)cc1`, with 57.5%. Then `CN(Cc1cccc(OCCO)c1)Cc1cccc2ncccc12`, with -10.8%; and `NCc1ccnc(Oc2ccc(F)cc2)c1`, with -151%. In the case of `Cn1cc(NC(=O)N2CCCC2c2cccnc2)ccc1=O` (centres undefined), the INHIBITION is recorded as -8.15%.

For the molecule `O=C([C@H]1CCCO1)N1CCCC2(COCCN(c3ccccc3)C2)C1` (some centres undefined), the INHIBITION is given as 25.2%.

Turning to `COc1cc(OC)cc(C(=O)NCC(c2cccn2C)N2CCCC2)c1` (centres undefined), the INHIBITION is on record as 55.5%. As to `CNC(=O)[C@H]1CO[C@H]2CCN(Cc3ccc4ccccc4n3)C[C@H]2C1`, the INHIBITION is listed as -51.5%. Next, `CCN1CCOC(CNCc2ccccc2OCc2ccccn2)C1` (centres undefined): 7.77%; `CCc1nccn1C1CCCN(C(=O)c2cnn3cccnc23)C1` (centres undefined): -64%.

As to `CCCn1cc(CN2CCOCC2c2[nH]ncc2C)cn1` (centres undefined), the INHIBITION is reported as -155%. Take `Cc1n[nH]cc1CNCC1(c2ccc3c(c2)OCO3)CCOCC1`: the INHIBITION is -37.3%.

On to `COc1ccc(CC(=O)N2CCCC(n3nc(C)cc3C)C2)cc1` (centres undefined), for which the INHIBITION is recorded as -9.14%. Then `Cc1cc2ccccc2n1CCC(=O)N1CCCC(O)(CN(C)C)CC1` (centres undefined), with 55.2%. Then `CCc1cc(C(F)(F)F)n2nc(C3CCCN3C(=O)COC)cc2n1` (centres undefined), with -17.9%.

With `Cc1cnn(C2CN(CC(O)c3ccc(F)cc3)C2)c1` (centres undefined), the INHIBITION came to 57.4%.

Take `CCN(C(=O)CN1CCCC1Cc1ccccc1)c1ccccc1` (centres undefined): the INHIBITION worked out at 61.3%. Next, `COc1ccc(-c2ccccc2CN)c(OC)c1`: 60.2%; `OC1(Cn2ccc3ncccc32)CCN(Cc2cccs2)CC1`: 4.9%. Then `O=C(C(CNCc1cccs1)c1ccccc1)N1CCOCC1` (centres undefined), with 7.93%; and `CC(C)c1nnc(CN2CCc3ccc(S(N)(=O)=O)cc32)o1`, with -105%; and `CC(=O)N1CC[C@H](c2nc3cc(F)ccc3o2)C1`, with -105%. Next, `CCC(CN1CCOCC1)n1cncc1-c1ccc2c(c1)CCCN2C` (centres undefined): 31.4%.

Turning to `Cc1cc(N(Cc2ccccn2)C2CC2)n2nc(C(F)(F)F)nc2n1`, the INHIBITION is -61.2%. Then `CN(C)C(=O)CN1CCCC(c2cncc(-c3cccc(Cl)c3)n2)C1` (centres undefined), with 49.6%; and `COC(=O)[C@@H]1CCCN1C(=O)c1cn(C/C=C/c2ccccc2)nn1`, with -29.2%. Next, `COc1ccc(OC)c(C2CCN(C3CCOCC3)C2)c1` (centres undefined): -74.2%; `O=C(O)c1ccnc(SCC(F)(F)F)c1`: -13.4%. Consider `COCCN(CCOC)C(=O)c1cnn(C)c1C`, for which the INHIBITION is reported as -57.9%. Next, `Cc1cc(C)n(CC2CCCN2C(=O)c2cn[nH]c2C)n1` (centres undefined): -90%; `COCCOCC1(CNC(=O)c2ccc(OC)cc2)C[C@@H](O)[C@@H](O)C1` (some centres undefined): -102%.

Regarding `Cc1nnc(NCc2ccccc2F)c(C#N)c1C`, the INHIBITION amounted to 64.4%. Then `Cc1ncnc(N2CCCN(c3nc4ccccc4s3)CC2)c1C`, with -442%; and `Cc1ncccc1NC(=O)c1nc2c(n1C)CCN(C(=O)C1CC1)C2`, with -117%.

In the case of `CN(Cc1ccco1)C[C@H]1OC[C@@H]2CCN(Cc3ccsc3)C[C@@H]21`, the INHIBITION was 67.3%. With `COCCN(Cc1sccc1C)C(=O)C1CCN(C(C)C)CC1`, the INHIBITION was 57.7%. Then `Cc1nc(C)n(CC2CCCN(CC(=O)Nc3cccnc3)C2)n1` (centres undefined), with -133%; and `Cc1nc(CNC2CCN(Cc3ccccc3)C2)sc1C` (centres undefined), with 7.17%; and `CCc1nc(C2NC3(CCCC3)C(=O)N2CC2CC2)cs1` (centres undefined), with -67.6%.

With `COc1ccc(-c2cnc(N)nc2C2CCCNC2)cc1` (centres undefined), the INHIBITION is listed as -91.8%. Then `CCCC(=O)N1Cc2ccccc2CC2(CCN(C)C2)C1` (centres undefined), with 8.68%; and `CCn1c(CN(C)Cc2cnc(C)s2)nc2cc(F)ccc21`, with -16.6%; and `Cc1cc(C)n(C2CN(CC(O)c3ccc(F)cc3)C2)n1` (centres undefined), with 62.8%. Then `CC(C)c1nn(C)c(N2CCOCC2)c1CNCc1cscn1`, with -72.2%. Then `Cn1ccnc1C(NCc1ccc(Br)cc1)c1ccccc1` (centres undefined), with 52.2%; and `Cc1cc2c(cc1C)C(NC1CC1)CCCO2` (centres undefined), with -3.02%; and `CCc1cnc(CN(C)C(=O)Nc2cnn(CC3CCCO3)c2)s1` (centres undefined), with -48.8%.

For the molecule `COc1ccc(-c2cn3c(n2)CO[C@@H](CNCc2nccn2C)C3)cc1`, the INHIBITION is 21.3%. Next, `CC(NC(=O)Nc1ccc(-c2csnn2)cc1)C(=O)NC(C)(C)C` (centres undefined): -94.8%. Then `CC(Nc1ccc(C#N)cc1F)c1cccc(S(N)(=O)=O)c1` (centres undefined), with -49.5%; and `CCCNC(=O)c1cc(-c2cnc(N3CCCC3)nc2)cn1C`, with -151%.
